# Source: PubChem BioAssay (NCATS)
# “And” between values parts separate entries of the source, which are not always exact repeats. Equal entries are not always repeated. Results filed as inconclusive are left out. Where a call stands in place of a potency, no number is given. Where a structure was tested more than once in an assay, its records may differ in their call. The source made the active and inactive calls. Unless noted, calls come from the whole dose curve; as a rule, active = well fitted curve in the direction sought with a large enough effect; inconclusive = small, poorly fitted or top-dose-only effect, or another doubt; inactive = no such curve, though single readings can be large; an effect the other way counts as inactive or inconclusive.
# What was measured:
# [1] = biological target: Guanine nucleotide-binding protein G(i) subunit alpha-1 (Homo sapiens) (UniProt P63096); experiment: qHTS Assay for Inhibitors of RGS12 GoLoco Motif Activity (Green Fluorophore) (AID 879);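 note: negative values mean loss of peptide binding seen as reduced polarization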
# Chain of Guanine nucleotide-binding protein G(i) subunit alpha-1 (Homo sapiens) (P63096 whole entry, looked up): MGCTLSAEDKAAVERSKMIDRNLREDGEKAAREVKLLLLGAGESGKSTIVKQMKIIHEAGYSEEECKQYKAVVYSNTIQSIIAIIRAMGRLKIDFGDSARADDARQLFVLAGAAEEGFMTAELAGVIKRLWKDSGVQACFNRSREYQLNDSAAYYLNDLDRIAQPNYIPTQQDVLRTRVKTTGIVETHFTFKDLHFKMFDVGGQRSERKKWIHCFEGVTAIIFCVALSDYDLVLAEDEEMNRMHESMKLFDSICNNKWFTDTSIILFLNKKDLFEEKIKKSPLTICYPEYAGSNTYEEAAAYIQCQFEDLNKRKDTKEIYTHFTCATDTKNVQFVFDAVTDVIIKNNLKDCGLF
# How it was run: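 Fluorescence polarization assay: 50 nM Gαi1 with 10 nM FITC-labeled RGS12 GoLoco peptide in 10 mM Tris pH 7.5, 150 mM NaCl, 0.1 mM GDP, 0.05% NP40, 10 min at room temperature with compound.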
# [2] = biological target: Cytochrome P450 2C9 (Homo sapiens) (UniProt P11712); experiment: qHTS Assay for Inhibitors and Substrates of Cytochrome P450 2C9 (AID 883); note: nearly all actives have a fitted effect of over 60% in size; note: potency is the fitted concentration of half-maximal effect
# Chain of Cytochrome P450 2C9 (Homo sapiens) (P11712 whole entry, looked up): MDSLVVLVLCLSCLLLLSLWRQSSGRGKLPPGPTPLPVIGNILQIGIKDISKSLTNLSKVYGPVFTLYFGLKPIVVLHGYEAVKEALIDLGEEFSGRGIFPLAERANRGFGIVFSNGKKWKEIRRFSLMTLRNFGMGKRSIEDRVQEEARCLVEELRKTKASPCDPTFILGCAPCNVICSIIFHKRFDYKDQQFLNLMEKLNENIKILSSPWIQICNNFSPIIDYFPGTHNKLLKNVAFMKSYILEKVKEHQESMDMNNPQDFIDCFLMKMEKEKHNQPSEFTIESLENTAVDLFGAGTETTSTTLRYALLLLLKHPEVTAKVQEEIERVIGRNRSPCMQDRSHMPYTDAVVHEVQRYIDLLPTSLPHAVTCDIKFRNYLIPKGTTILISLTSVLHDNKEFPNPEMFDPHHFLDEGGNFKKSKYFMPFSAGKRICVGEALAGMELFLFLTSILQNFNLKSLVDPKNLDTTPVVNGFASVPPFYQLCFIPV
# How it was run: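 Signal: luciferase luminescence reporting luciferin produced by CYP2C9. Conditions: 10nM enzyme, Luciferin-H 100uM at KM, 25mM KPO4, 37C, 60 min NADPH-driven reaction. Reference: 57uM sulphaphenazole as 100% inhibition.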
# [3] = biological target: Cytochrome P450 3A4 (Homo sapiens) (UniProt P08684); experiment: qHTS Assay for Inhibitors and Substrates of Cytochrome P450 3A4 (AID 884); note: nearly all actives have a fitted effect of over 50% in size; note: potency is the fitted concentration of half-maximal effect
# Chain of Cytochrome P450 3A4 (Homo sapiens) (P08684 whole entry, looked up): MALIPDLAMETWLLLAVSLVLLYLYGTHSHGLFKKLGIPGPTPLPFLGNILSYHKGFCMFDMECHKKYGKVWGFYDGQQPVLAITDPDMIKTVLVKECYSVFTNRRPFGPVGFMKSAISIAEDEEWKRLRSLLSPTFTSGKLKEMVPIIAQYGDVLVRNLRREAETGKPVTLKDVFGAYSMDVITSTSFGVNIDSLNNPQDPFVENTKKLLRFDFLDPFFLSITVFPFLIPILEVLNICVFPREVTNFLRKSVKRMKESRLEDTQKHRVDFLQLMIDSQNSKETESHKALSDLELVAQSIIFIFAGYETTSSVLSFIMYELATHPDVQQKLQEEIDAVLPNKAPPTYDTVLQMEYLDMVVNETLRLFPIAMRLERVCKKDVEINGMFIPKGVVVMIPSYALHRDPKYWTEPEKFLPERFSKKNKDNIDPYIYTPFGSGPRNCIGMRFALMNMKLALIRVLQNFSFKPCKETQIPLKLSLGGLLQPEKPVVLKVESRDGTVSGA
# How it was run: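 20 nM human CYP3A4 with 25 uM Luciferin-PPXE (at KM) in 200 mM KPO4, preincubated 10 min with compound; NADPH regeneration started a 60 min RT reaction. Luciferin detected by luminescence, normalized to 57 uM ketoconazole as full inhibition.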
# [4] = biological target: Cytochrome P450 3A4 (Homo sapiens) (UniProt P08684); experiment: qHTS Assay for Activators of Cytochrome P450 3A4 (AID 885); note: nearly all actives have a fitted effect of over 65% in size
# How it was run: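 Quantitative HTS format: compounds preincubated with 20nM human CYP3A4 and Luciferin-PPXE substrate at KM, reaction started by NADPH regeneration, stopped after 60 min, luciferase luminescence read 20 min later.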
# [5] = biological target: Muscarinic acetylcholine receptor M1 (Rattus norvegicus) (UniProt P08482); experiment: qHTS Assay for Antagonists of Acetylcholine Muscarinic M1 Receptor: Kinetic Measurement of Intracellular Calcium Response (AID 943); note: nearly all actives have a fitted effect of over 75% in size; note: potency is the fitted concentration of half-maximal effect
# Chain of Muscarinic acetylcholine receptor M1 (Rattus norvegicus) (P08482 whole entry, looked up): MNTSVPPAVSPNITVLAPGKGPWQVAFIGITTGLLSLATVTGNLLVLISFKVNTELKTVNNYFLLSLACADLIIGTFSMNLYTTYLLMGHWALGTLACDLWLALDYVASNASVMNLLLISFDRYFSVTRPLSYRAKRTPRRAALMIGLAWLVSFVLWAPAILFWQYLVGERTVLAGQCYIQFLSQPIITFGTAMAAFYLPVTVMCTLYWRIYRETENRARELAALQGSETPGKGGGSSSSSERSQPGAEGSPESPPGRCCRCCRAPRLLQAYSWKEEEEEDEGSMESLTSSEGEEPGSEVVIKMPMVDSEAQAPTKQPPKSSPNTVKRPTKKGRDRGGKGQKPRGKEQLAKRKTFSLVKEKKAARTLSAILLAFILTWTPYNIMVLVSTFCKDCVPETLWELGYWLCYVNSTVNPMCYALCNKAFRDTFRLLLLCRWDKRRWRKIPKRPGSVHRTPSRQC
# How it was run: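 Rat M1-CHO cells, 2000/well, overnight → Fluo-4 no-wash dye with probenecid, 1 h 37C → compound 10 min, room temp → basal read 6 s → carbachol EC80 (100 nM) → 4 min kinetic read; peak/basal.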
# [6] = biological target: Muscarinic acetylcholine receptor M1 (Rattus norvegicus) (UniProt P08482); experiment: qHTS Assay for Antagonists of Acetylcholine Muscarinic M1 Receptor: Measurement of IP-One Response (AID 944); note: nearly all actives have a fitted effect of over 75% in size; note: potency is the fitted concentration of half-maximal effect
# How it was run: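 M1-CHO (rat), 2000 cells/well, overnight recovery; cpd 10 min; carbachol EC80 (200 nM), 30 min, HEPES buffer + 50 mM LiCl pH 7.4; IP-One HTRF, Ex 337, Em 620/665 nm.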
# [7] = biological target: Pyruvate kinase (Leishmania mexicana) (UniProt Q27686); experiment: qHTS Validation Assay for Inhibitors of Leishmania Mexicana Pyruvate Kinase (AID 945); note: potency is the fitted concentration of half-maximal effect
# Chain of Pyruvate kinase (Leishmania mexicana) (Q27686 2-499 E452W): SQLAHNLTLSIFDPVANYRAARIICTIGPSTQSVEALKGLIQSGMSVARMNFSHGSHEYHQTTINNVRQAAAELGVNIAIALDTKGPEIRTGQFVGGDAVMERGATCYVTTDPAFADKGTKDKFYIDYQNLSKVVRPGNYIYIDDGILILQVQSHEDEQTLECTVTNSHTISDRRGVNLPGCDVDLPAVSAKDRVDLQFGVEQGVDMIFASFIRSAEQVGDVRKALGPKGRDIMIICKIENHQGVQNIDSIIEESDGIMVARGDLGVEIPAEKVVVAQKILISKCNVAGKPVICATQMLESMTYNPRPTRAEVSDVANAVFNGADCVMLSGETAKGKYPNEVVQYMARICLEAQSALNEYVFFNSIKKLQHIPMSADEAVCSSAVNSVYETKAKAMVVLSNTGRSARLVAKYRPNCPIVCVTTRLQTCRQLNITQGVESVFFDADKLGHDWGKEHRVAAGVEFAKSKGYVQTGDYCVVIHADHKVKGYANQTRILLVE
# How it was run: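 Mutant LmPYK (E451W), 0.2 nM, plus 0.5 mM PEP and 0.1 mM ADP in 50 mM imidazole pH 7.2 containing 0.01% Tween 20 and 0.05% BSA. Incubated 1 h at room temperature; luminescence via PKLight, normalized to DMSO.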
# [8] = biological target: Cytochrome P450 2D6 (Homo sapiens) (UniProt P10635); experiment: qHTS Assay for Inhibitors and Substrates of Cytochrome P450 2D6 (AID 891); note: nearly all actives have a fitted effect of over 60% in size; note: potency is the fitted concentration of half-maximal effect
# Chain of Cytochrome P450 2D6 (Homo sapiens) (P10635 whole entry, looked up): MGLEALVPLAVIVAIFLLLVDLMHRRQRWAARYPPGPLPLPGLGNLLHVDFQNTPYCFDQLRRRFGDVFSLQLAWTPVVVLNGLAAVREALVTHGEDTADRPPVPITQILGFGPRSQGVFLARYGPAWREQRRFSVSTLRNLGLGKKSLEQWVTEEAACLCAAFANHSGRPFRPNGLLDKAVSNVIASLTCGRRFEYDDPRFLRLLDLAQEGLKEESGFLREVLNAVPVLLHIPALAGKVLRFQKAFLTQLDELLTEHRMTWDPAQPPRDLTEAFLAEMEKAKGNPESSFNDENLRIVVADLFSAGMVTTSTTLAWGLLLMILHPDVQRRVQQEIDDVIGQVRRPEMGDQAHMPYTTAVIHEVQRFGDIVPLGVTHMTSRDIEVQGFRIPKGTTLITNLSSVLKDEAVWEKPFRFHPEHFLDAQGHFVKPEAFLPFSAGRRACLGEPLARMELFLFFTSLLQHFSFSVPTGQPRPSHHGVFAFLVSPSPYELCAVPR
# How it was run: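 Human CYP2D6 (5 nM) with 30 uM Luciferin-ME EGE (at Km) in 100 mM KPO4, compound preincubated 10 min, then NADPH regeneration system for 60 min at room temperature. Luciferin read by luminescence; normalized to 1.43 uM quinidine.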
# [9] = biological target: Cytochrome P450 2C19 (Homo sapiens) (UniProt P33261); experiment: qHTS Assay for Inhibitors and Substrates of Cytochrome P450 2C19 (AID 899); note: nearly all actives have a fitted effect of over 60% in size; note: potency is the fitted concentration of half-maximal effect
# Chain of Cytochrome P450 2C19 (Homo sapiens) (P33261 whole entry, looked up): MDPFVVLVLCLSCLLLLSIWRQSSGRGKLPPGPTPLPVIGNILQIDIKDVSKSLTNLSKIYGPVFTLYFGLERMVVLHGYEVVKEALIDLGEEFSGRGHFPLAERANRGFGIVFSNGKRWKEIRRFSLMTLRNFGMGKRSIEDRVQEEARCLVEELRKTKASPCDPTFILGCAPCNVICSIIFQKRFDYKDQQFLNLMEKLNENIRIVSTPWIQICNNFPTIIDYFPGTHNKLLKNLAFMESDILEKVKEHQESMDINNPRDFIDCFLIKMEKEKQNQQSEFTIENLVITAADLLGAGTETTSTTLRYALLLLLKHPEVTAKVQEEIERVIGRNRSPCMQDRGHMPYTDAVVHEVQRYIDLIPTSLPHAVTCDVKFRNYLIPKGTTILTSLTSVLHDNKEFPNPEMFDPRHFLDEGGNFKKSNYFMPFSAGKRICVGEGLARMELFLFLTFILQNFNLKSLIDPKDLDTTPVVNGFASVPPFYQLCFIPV
# How it was run: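 Signal comes from luciferase acting on luciferin released by CYP2C19-mediated hydroxylation of Luciferin-H EGE, 10uM (KM). Assay mix: 5nM enzyme, 50mM KPO4; 60 min at 37C with NADPH regeneration. Data normalized against 57uM ketoconazole.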
# [10] = qHTS Assay for Identification of Small Molecule Agonists for Thrombopoietin (TPO) Signaling Pathway (AID 917); note: potency is the fitted concentration of half-maximal effect
# How it was run: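 We measured Glycoprotein IIb promoter–luciferase output in IL-3-starved Ba/F3 murine cells expressing the human TPO receptor after 24 hrs at 37 C with compounds and 26 pM TPO.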
# [11] = Cellular Toxicity (caspase-3) Renal Proximal Tubule (AID 667); details: Potency: caspase-3 activation;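 note: cells exposed to compound for 16 hours at 37 °C before detection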
# How it was run: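 In qHTS format, rat primary proximal tubule cells seeded at 1000 per well are exposed to compounds for 16 hours at 37 °C. An increase in Caspase-Glo 3/7 luminescence indicates caspase activation.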
# [12] = Cell Viability - LYMP2-001 (AID 921);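 note: cells exposed to compound for 24 h at 37 °C; nearly all actives have a fitted effect of over 70% in size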; note: potency is the fitted concentration of half-maximal effect
# How it was run: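 qHTS, 1536-well; lymphoblastoid cells, 24 hr compound, 37 C; ATP by CellTiter-Glo, 30 min RT; luminescence; Hill-fit AC50.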
# [13] = MultiTox-Fluor Cytotoxicity Assay - LYMP1-001 - Dead Cells (AID 946); note: potency is the fitted concentration of half-maximal effect
# How it was run: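 In this qHTS, 15 uM tetraoctylammonium bromide defined 100% and DMSO defined basal activity. Lymphoblastoid cells (LYMP1-001, 2500 per well) received compound for 16 hr at 37 C before a fluorogenic dead-cell substrate readout at 485/520 nm.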
# [14] = MultiTox-Fluor Cytotoxicity Assay - LYMP1-001 - Live Cells (AID 947)
# [15] = qHTS Assay for Identification of Small Molecule Antagonists for NFkB Signaling Pathway (AID 895; active = well fitted inhibition curve with a large enough effect in the signal ratio, with a control signal flat, not every such curve was filed as active; the % refers to the signal ratio; note: potency is the fitted concentration of half-maximal effect)
# How it was run: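 ME-180 NFkB-bla cells (beta-lactamase under NFkB response element), plated overnight, treated with compound then 10 pM TNF alpha (about EC50) for 5 hrs at 37 C. LiveBLAzer FRET read at 460/530 nm emission, 405 nm excitation.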
# [16] = Confirmation and Secondary Assay for Modulators of Hemoglobin Beta Chain Splicing at IVS2 654 locus (AID 910);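 note: HeLa cells stably carrying EGFP split by mutant beta-globin IVS2-654 intron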
# How it was run: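 HeLa cells stably expressing EGFP interrupted by β-globin IVS2-654 intron, seeded overnight in Opti-MEM/2% FCS, then treated 2 days at 37 °C. Restored splicing read as total peak GFP intensity per well by laser scanning cytometry (488 nm excitation, 500–520 nm emission); 500 nM antisense PNA as control.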
# [17] = Confirmation and Secondary Assay for Modulators of Hemoglobin Beta Chain Splicing at IVS2 705 locus (AID 930);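 note: HeLa cells stably expressing the EGFP-705 splicing reporter; GFP fluorescence per well restored by corrected splicing of the IVS2-705 intron in EGFP; series mostly up to about 46 µM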
# How it was run: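 Stable HeLa line with EGFP disrupted by mutant beta-globin intron 2 (705). Overnight attachment, then 2 days of compound at 37C, 5% CO2. Signal: peak GFP intensity summed over objects 5-250 µm.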
# [18] = qHTS Assay for Identification of Small Molecule Antagonists for Thrombopoietin (TPO) Signaling Pathway (AID 918); details: TPO-dependent cell signaling reporter, antagonist mode; note: potency is the fitted concentration of half-maximal effect; nearly all actives have a fitted effect of over 60% in size
# How it was run: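 Ba/F3 (murine, hTPO-R, GPIIb-luc reporter); overnight IL-3 withdrawal; cpd + TPO 26 pM final (EC50); 24 h 37 C/5% CO2; Steadylite luminescence after 10 min RT.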
compound,measurement,setting,value
Cn1cc(C2=C(c3ccc(Cl)cc3Cl)C(=O)NC2=O)c2ccccc21,outcome,[1],inactive
same,Potency,[2],10000 nM (active)
same,Potency,[3],2000 nM (active)
same,Potency,[4],inactive
same,Potency,[5],inactive
same,Potency,[6],inactive
same,Potency,[7],inactive
O=C(Nc1ccccc1)c1cc([N+](=O)[O-])ccc1Cl,outcome,[1],inactive
same,Potency,[2],inactive and 6.31 µM (active)
same,Potency,[4],inactive
same,Potency,[8],inactive
same,Potency,[9],inactive and 794 nM (active)
same,Potency,[10],1580 nM (active)
same,Potency,[6],inactive
CCCCCCCCCCCCCCCCCC(=O)O,Potency,[11],inactive
same,Potency,[3],inactive
same,Potency,[12],inactive
same,Potency,[13],inactive
same,Potency,[14],inactive
N=C1N=C(N)c2cc3ccccc3cc21,Potency,[11],inactive
same,Potency,[3],inactive
same,Potency,[12],39800 nM (active)
same,Potency,[13],39800 nM (active)
O=c1[nH]c2cc([N+](=O)[O-])c([N+](=O)[O-])cc2[nH]c1=O,outcome,[1],inactive
same,Potency,[2],inactive
same,Potency,[4],inactive
same,Potency,[8],inactive
same,Potency,[9],inactive
same,Potency,[10],inactive
same,Potency,[5],inactive
same,Potency,[6],inactive
same,Potency,[7],inactive
Nc1nc2ccc([N+](=O)[O-])cc2s1,Potency,[11],inactive
same,Potency,[12],inactive
same,Potency,[13],inactive
same,Potency,[14],inactive
Oc1cc2c(cc1O)CN(C(=S)NCCc1ccc(Cl)cc1)CCC2,outcome,[1],inactive
same,Potency,[3],3160 nM (active)
same,Potency,[4],inactive
same,Potency,[9],5.01 µM (active) and 316 nM (active)
same,Potency,[5],inactive
same,Potency,[6],inactive
same,Potency,[7],inactive
C=C[C@H]1CN2CC[C@@H]1C[C@@H]2[C@@H](O)c1ccnc2ccc(OC)cc12,outcome,[1],inactive
same,outcome,[2],inactive
same,Potency,[15],inactive
same,Potency,[10],inactive
same,Potency,[6],inactive
same,Potency,[7],inactive
N#C/C(=C\c1ccc(O)c(O)c1)C(=O)NCc1ccccc1,outcome,[1],inactive
same,Potency,[2],inactive
same,Potency,[4],inactive
same,Potency,[8],inactive
same,Potency,[9],inactive
same,Potency,[5],inactive
same,Potency,[7],inactive
COc1cccc(C(=O)NCCN2CCN(c3ccc(Cl)cc3)CC2)c1,outcome,[1],inactive
same,Potency,[4],inactive
same,Potency,[15],inactive
same,Potency,[10],inactive
same,Potency,[7],inactive
N#C/C(=C\c1c[nH]c2ccccc12)C(=O)c1ccc(O)c(O)c1,outcome,[1],inactive
same,Potency,[3],7940 nM (active)
same,Potency,[4],inactive
same,Potency,[5],inactive
same,Potency,[6],inactive
same,Potency,[7],inactive
NCCCCC(=O)O,outcome,[1],inactive
same,Potency,[3],inactive
same,Potency,[8],inactive
same,outcome,[16],inactive
same,Potency,[10],inactive
same,outcome,[17],inactive
same,Potency,[5],inactive
same,Potency,[6],inactive
same,Potency,[7],inactive
CCCCN1CCC(n2c(=O)[nH]c3ccccc32)CC1,outcome,[1],inactive
same,Potency,[2],inactive
same,Potency,[8],3160 nM (active)
same,Potency,[15],inactive
same,Potency,[10],inactive
same,Potency,[5],inactive
same,Potency,[7],inactive
O=C(c1cc(O)c(O)c([N+](=O)[O-])c1)c1ccccc1F,outcome,[1],inactive
same,Potency,[2],1260 nM (active)
same,Potency,[4],inactive
same,Potency,[10],inactive
same,Potency,[5],inactive
same,Potency,[6],inactive
same,Potency,[7],inactive
CN=c1nc(-c2ccccc2)n(-c2ccccc2)s1,outcome,[1],inactive
same,Potency,[2],2000 nM (active)
same,Potency,[4],inactive
same,Potency,[15],inactive
same,Potency,[9],3160 nM (active)
same,Potency,[18],2510 nM (active)
same,Potency,[6],12600 nM (active)
same,Potency,[7],5010 nM (active)
COc1ccccc1N1CCN(CCCCNS(=O)(=O)c2cccc3c(N(C)C)cccc23)CC1,outcome,[1],inactive
same,Potency,[3],2510 nM (active)
same,Potency,[4],inactive
same,Potency,[9],501 nM (active)
same,Potency,[5],11200 nM (active)
same,Potency,[7],inactive
Fc1ccc(C(OCCCc2cnc[nH]2)c2ccc(F)cc2)cc1,outcome,[1],inactive
same,Potency,[3],794 nM (active)
same,Potency,[4],inactive
same,Potency,[8],631 nM (active)
same,Potency,[9],4 nM (active)
same,Potency,[5],5010 nM (active)
same,Potency,[6],7940 nM (active)
same,Potency,[7],inactive
N#C/C(=C\c1ccc(O)c(O)c1)C(=O)NCCCc1ccccc1,outcome,[1],inactive
same,Potency,[3],2510 nM (active)
same,Potency,[4],inactive
same,Potency,[5],inactive
same,Potency,[7],inactive
N#C/C(=C\c1ccc(O)c(O)c1)C(=O)c1ccc(O)c(O)c1,outcome,[1],inactive
same,Potency,[4],inactive
same,Potency,[15],inactive
same,Potency,[5],inactive
same,Potency,[7],inactive
CN(C)c1nc2c(Br)c(Br)c(Br)c(Br)c2[nH]1,outcome,[1],inactive
same,Potency,[3],20000 nM (active)
same,Potency,[4],inactive
same,Potency,[15],501 nM (active)
same,Potency,[10],1260 nM (active)
same,Potency,[5],inactive
same,Potency,[6],inactive
same,Potency,[7],inactive
C[C@@H](NC(=O)/C(C#N)=C/c1ccc(O)c(O)c1)c1ccccc1,outcome,[1],inactive
same,Potency,[2],inactive
same,Potency,[4],inactive
same,Potency,[5],inactive
same,Potency,[6],inactive
same,Potency,[7],inactive
N=C(N)SCCc1ccc(CCSC(=N)N)cc1,outcome,[1],inactive
same,Potency,[3],inactive
same,Potency,[15],inactive
same,Potency,[10],inactive
same,Potency,[5],inactive
same,Potency,[6],inactive
same,Potency,[7],inactive
N[C@H](CCCP(=O)(O)O)C(=O)O,outcome,[1],inactive
same,Potency,[2],inactive
same,Potency,[8],inactive
same,Potency,[9],inactive
same,Potency,[10],inactive
same,Potency,[5],inactive
same,Potency,[7],inactive
